From ChEMBL document CHEMBL2218924, “A broad activity screen in support of a chemogenomic map for kinase signalling research and drug discovery” (Biochem J, 2013)

Each compound was assayed against G protein-coupled receptor kinase 5 (Homo sapiens) (UniProt P34947). Settings: at 10 µM.
Chain of G protein-coupled receptor kinase 5 (Homo sapiens) (P34947 whole entry, looked up): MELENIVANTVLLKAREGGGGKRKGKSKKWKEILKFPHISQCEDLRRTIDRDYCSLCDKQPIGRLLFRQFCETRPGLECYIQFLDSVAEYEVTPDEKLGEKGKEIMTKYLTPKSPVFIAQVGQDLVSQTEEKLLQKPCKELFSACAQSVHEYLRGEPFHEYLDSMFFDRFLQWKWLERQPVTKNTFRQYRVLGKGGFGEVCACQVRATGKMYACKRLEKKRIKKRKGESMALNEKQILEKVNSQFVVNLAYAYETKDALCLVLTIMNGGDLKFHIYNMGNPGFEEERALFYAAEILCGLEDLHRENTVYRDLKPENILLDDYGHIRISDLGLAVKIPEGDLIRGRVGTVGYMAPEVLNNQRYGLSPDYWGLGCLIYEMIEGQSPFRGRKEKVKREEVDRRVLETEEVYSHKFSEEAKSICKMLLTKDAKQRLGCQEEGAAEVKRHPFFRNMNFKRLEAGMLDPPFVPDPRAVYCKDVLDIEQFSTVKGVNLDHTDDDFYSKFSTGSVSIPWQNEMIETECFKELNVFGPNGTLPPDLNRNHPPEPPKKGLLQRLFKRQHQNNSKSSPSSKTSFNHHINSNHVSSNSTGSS

Row | Compound | residual activity [%]
1 | O=c1cc(-c2cccc3c2Sc2ccccc2S3)oc(N2CCOCC2)c1 | 99
2 | O=C(Nc1cccc(Nc2nccc(Nc3cccc(C(F)(F)F)c3)n2)c1)C1CC1 | 102
3 | CCN(CC)CCCCN1c2ccccc2Oc2ccc(Cl)cc21 | 97
4 | Nc1cccc(-c2cc3c(Oc4cccc(O)c4)ncnc3[nH]2)c1 | 93
5 | COc1ccc(OC)c2c(=S)c3ccccc3[nH]c12 | 97
6 | COc1cccc(-c2cc(=O)c3ccccc3o2)c1N | 102
7 | CNc1cc2c(Nc3cccc(Br)c3)ncnc2cn1 | 100
8 | CC(C)n1cnc2/c(=N/c3cccc(Cl)c3)nc(NCCO)[nH]c21 | 61
9 | CN(C)c1ccc(/C=C2\C(=O)Nc3ccccc32)cc1 | 86
10 | N#C/C(=C(\N)Sc1ccc(N)cc1)c1ccccc1C(F)(F)F | 95
11 | O=C1Nc2cc(Br)ccc2/C1=C1/Nc2ccccc2/C1=N\O | 98
12 | Ic1cccc(CSc2nnc(-c3ccncc3)o2)c1 | 89
13 | O=C1NC(=O)c2cc(Nc3ccc(F)cc3)c(Nc3ccc(F)cc3)cc21 | 90
14 | O=C1c2ccccc2-[n+]2ccc3c([nH]c4ccccc43)c21 | 91
15 | COc1ccc(S(=O)(=O)N(CCO)c2ccccc2CN(C)C/C=C/c2ccc(Cl)cc2)cc1 | 87
16 | O=C1NC(=O)/C(=C\c2ccc3nccnc3c2)S1 | 82
17 | Oc1ccc(Nc2nc(-c3ccc(Cl)cc3)cs2)cc1 | 100
18 | O=C1NC(=O)c2c1c1c3ccccc3[nH]c1c1[nH]c3cc(Br)ccc3c21 | 89
19 | Oc1c2ccccc2c2c3c(cccc13)N=N2 | 63

What follows are compounds tested against G protein-coupled receptor kinase 6 (Homo sapiens) (UniProt P43250). Settings: at 10 µM.
Chain of G protein-coupled receptor kinase 6 (Homo sapiens) (P43250 whole entry, looked up): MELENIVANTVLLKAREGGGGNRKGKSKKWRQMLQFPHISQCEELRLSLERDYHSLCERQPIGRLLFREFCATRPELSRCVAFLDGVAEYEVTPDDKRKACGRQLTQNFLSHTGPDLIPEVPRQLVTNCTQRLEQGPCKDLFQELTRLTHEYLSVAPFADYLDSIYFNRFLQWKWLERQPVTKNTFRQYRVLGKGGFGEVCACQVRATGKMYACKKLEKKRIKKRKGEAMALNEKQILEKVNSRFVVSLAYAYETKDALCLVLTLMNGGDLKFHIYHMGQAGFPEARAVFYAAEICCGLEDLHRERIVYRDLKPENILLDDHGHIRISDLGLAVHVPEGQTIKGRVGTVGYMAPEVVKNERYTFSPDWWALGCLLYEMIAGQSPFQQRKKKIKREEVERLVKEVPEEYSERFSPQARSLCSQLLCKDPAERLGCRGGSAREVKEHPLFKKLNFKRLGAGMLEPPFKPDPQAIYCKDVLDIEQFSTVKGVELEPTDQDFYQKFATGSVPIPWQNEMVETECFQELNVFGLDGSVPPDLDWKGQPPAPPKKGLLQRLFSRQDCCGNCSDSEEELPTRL

Row | Compound | residual activity [%]
20 | CC(=O)O/N=C1\C(=C2\C(=O)Nc3cc(Br)ccc32)Nc2ccccc21 | 88
21 | Oc1n[nH]c2nnc(-c3c(-c4ccccc4)nn4ccccc34)cc12 | 85
22 | Cn1cnc2cc3c(Nc4cccc(Br)c4)ncnc3cc21 | 96
23 | O=C(O)c1ccc2c3c1cccc3c(=O)n1c3ccccc3nc21 | 91
24 | CCC(=O)Nc1ccc2ncnc(Nc3cccc(Br)c3)c2c1 | 83
25 | CO[C@H]1C[C@@H]2CC[C@@H](C)[C@@](O)(O2)C(=O)C(=O)N2CCCC[C@H]2C(=O)O[C@H]([C@H](C)C[C@@H]2CC[C@@H](O)[C@H](OC)C2)CC(=O)[C@H](C)/C=C(\C)[C@@H](O)[C@@H](OC)C(=O)[C@H](C)C[C@H](C)/C=C/C=C/C=C/1C | 83
26 | O=C1NC(=O)/C(=C/c2ccc3c(c2)OC(F)(F)O3)S1 | 87
27 | O=C1Nc2ccccc2/C1=C1/Nc2ccccc2/C1=N\OCCC(O)CO (centres undefined) | 72
28 | O=c1c2ccccc2[nH]c(=S)n1CCN1CCC(=C(c2ccc(F)cc2)c2ccc(F)cc2)CC1 | 90
29 | CC(C)n1cnc2c(NCc3ccccc3)nc(NCCCO)nc21 | 87
30 | Cc1nc2cc3nc(-c4cccs4)cnc3cc2n1C | 92
31 | COc1cc2ncnc(Nc3ccc(O)c(Br)c3)c2cc1OC | 78
32 | CCOc1cc2ncnc(Nc3cccc(Br)c3)c2cc1OCC | 90
33 | Cn1cc(/C=C2\C(=O)Nc3ccc(S(N)(=O)=O)cc32)c2ccccc21 | 89
34 | COc1ccc(CNc2nc(N(CCO)CCO)nc3c2ncn3C(C)C)cc1 | 86
35 | O=c1cc(-c2cccc3c2Sc2ccccc2S3)oc(N2CCOCC2)c1 | 101
36 | O=C(Nc1cccc(Nc2nccc(Nc3cccc(C(F)(F)F)c3)n2)c1)C1CC1 | 94
37 | CCN(CC)CCCCN1c2ccccc2Oc2ccc(Cl)cc21 | 98
38 | Nc1cccc(-c2cc3c(Oc4cccc(O)c4)ncnc3[nH]2)c1 | 93
39 | COc1ccc(OC)c2c(=S)c3ccccc3[nH]c12 | 80
40 | COc1cccc(-c2cc(=O)c3ccccc3o2)c1N | 96
41 | CNc1cc2c(Nc3cccc(Br)c3)ncnc2cn1 | 90
42 | CC(C)n1cnc2/c(=N/c3cccc(Cl)c3)nc(NCCO)[nH]c21 | 53
43 | CN(C)c1ccc(/C=C2\C(=O)Nc3ccccc32)cc1 | 90
44 | N#C/C(=C(\N)Sc1ccc(N)cc1)c1ccccc1C(F)(F)F | 93
45 | O=C1Nc2cc(Br)ccc2/C1=C1/Nc2ccccc2/C1=N\O | 86
46 | Ic1cccc(CSc2nnc(-c3ccncc3)o2)c1 | 83
47 | O=C1NC(=O)c2cc(Nc3ccc(F)cc3)c(Nc3ccc(F)cc3)cc21 | 81
48 | O=C1c2ccccc2-[n+]2ccc3c([nH]c4ccccc43)c21 | 90
49 | COc1ccc(S(=O)(=O)N(CCO)c2ccccc2CN(C)C/C=C/c2ccc(Cl)cc2)cc1 | 86
